Potency data for 17 compounds are collected here from PubChem BioAssay (Tox21).

Assay [1] is described as follows: qHTS assay to identify small molecule antagonists of the estrogen related receptor (ERR) signaling pathway from Tox21 library - cell viability counter screen (AID 1224834). Note: nearly all actives have a fitted effect of over 30% in size. Note: potency is the fitted concentration of half-maximal effect. Put shortly:
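ERR cells, 2,000/well; 6 h settle at 37 C/5% CO2; pin-tool compound transfer in DMSO; 17.5 h at 37 C; CellTiter-Fluor, 30 min; fluorescence intensity.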

For assay [2], the target named is Luciferin 4-monooxygenase (Photinus pyralis) (UniProt P08659). In words: qHTS assay to identify small molecule inhibitors of firefly luciferase (AID 1224835). Note: nearly all actives have a fitted effect of over 25% in size. Note: potency is the fitted concentration of half-maximal effect. Summed up: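 Inhibition of purified Photinus luciferase is measured by luminescence. Substrate levels (D-luciferin, ATP) sit at their KM values. Each compound is tested in a concentration series.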
Sequence of Luciferin 4-monooxygenase (Photinus pyralis) (P08659 whole entry, looked up): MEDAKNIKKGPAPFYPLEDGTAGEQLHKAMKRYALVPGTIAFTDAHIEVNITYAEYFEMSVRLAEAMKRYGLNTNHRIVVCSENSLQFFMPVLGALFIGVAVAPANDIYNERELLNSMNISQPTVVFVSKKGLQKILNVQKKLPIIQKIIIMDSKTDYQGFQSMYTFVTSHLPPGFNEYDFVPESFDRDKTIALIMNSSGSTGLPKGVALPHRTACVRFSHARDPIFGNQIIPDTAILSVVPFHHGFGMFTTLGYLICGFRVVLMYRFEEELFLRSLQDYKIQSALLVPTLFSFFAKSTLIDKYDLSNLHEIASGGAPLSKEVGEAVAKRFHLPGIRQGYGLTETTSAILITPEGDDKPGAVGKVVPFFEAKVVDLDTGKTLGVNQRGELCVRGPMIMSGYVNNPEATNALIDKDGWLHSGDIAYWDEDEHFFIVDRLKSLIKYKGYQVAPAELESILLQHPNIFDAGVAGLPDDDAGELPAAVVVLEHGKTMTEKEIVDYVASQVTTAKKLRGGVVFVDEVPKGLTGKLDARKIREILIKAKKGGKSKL
(In general: In qHTS, concentration-response curves come from the screen itself.)

Assay [3] in a line: qHTS assay to identify small molecule agonists of the constitutive androstane receptor (CAR) signaling pathway - cell viability counter screen (AID 1224836). Note: nearly all actives have a fitted effect of over 45% in size. Note: potency is the fitted concentration of half-maximal effect. Put shortly: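 Compound titrations (15 concentrations) went onto HepG2-CYP2B6-hCAR cells 4 h after seeding, alongside PK11195 at a final 0.75 uM; a 23 h, 37 C/5% CO2 incubation preceded CellTiter-Fluor viability measurement.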

The nature of assay [4]: qHTS assay to identify small molecule antagonists of the constitutive androstane receptor (CAR) signaling pathway - cell viability counter screen (AID 1224837). Note: nearly all actives have a fitted effect of over 45% in size. Note: potency is the fitted concentration of half-maximal effect. Summed up:
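Viability was measured with CellTiter-Fluor in a HepG2 line carrying stably transfected hCAR and a CYP2B6-2.2kb construct. Cells were exposed for 23 hr at 37 C to 15 compound concentrations with 50 nM CITCO as agonist.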

For assay [5], the target named is Nuclear receptor subfamily 1 group I member 3 (Homo sapiens) (UniProt Q14994). In words: qHTS assay to identify small molecule antagonists of the constitutive androstane receptor (CAR) signaling pathway (AID 1224838).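 Note: HepG2 cells stably expressing hCAR with CYP2B6 luciferase reporter stimulated by CITCO; nearly all actives have a fitted effect of over 40% in size.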 Note: potency is the fitted concentration of half-maximal effect. Summed up: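 Antagonist mode used CITCO at a final 50 nM to activate CAR in human hepatoma HepG2 cells carrying stable hCAR and a 2.2 kb CYP2B6 promoter-luciferase construct. Compounds were tested at 15 concentrations over 24 h, with luminescence as the end point.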
Sequence of Nuclear receptor subfamily 1 group I member 3 (Homo sapiens) (Q14994 whole entry, looked up): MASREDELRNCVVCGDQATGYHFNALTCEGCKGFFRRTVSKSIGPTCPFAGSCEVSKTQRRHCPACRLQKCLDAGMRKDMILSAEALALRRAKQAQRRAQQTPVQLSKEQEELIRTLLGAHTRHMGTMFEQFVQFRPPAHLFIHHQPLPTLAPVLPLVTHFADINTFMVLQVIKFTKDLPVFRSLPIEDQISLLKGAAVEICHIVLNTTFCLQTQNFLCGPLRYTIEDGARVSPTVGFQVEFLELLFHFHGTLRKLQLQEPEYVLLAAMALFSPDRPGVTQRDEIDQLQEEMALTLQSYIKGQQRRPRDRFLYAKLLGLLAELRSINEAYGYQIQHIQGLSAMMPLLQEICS

Assay [6] in a line: qHTS assay to identify small molecule antagonists of the estrogen related receptor signaling pathway with the pleiotropic PPARgamma coactivator (PGC) from Tox21 10K library - cell viability counter screen (AID 1224840; active = well fitted cell-killing curve with a large enough effect in the repeat runs, not every such curve was filed as active; note: nearly all actives have a fitted effect of over 40% in size; note: potency is the fitted concentration of half-maximal effect). Summed up: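 Multiplexed viability counter screen in the PGC/ERR cell line: cells treated with DMSO-dissolved compounds for 17.5 hours at 37 C, then viability measured as CellTiter-Fluor fluorescence.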

Assay [7] concerns the target Thyrotropin receptor (Homo sapiens) (UniProt P16473). In words: qHTS assay to identify small molecule agonists of the thyroid stimulating hormone receptor (TSHR) signaling pathway (AID 1224843; calls by dose curve; note: nearly all actives have a fitted effect of over 45% in size). Summed up: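 A cell-based cAMP HTRF format was run in TSHR-transfected HEK293 cells, 800 per well. Treatment: 30 min, room temperature. Detection: 1 h with labelled cAMP and anti-cAMP cryptate. Concentration-response over 15 points, three replicates.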

Assay [8] in a line: qHTS assay to identify small molecule antagonists of the estrogen related receptor signaling pathway with the pleiotropic PPARgamma coactivator (PGC) from Tox21 10K library (AID 1224841; call rule not given here; note: series mostly up to about 92 µM; actives are mostly falling curves and most rising ones were filed inactive; nearly all actives have a fitted effect of over 50% in size). Summed up:
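Steps: plate 2,000 PGC/ERR cells per well; incubate 6 h at 37 C with 5% CO2; transfer compounds from DMSO stocks by pin tool; incubate 18 h at 37 C; add One-Glo; measure luminescence 30 min later.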

The nature of assay [9]: qHTS assay to identify small molecule agonists of the estrogen related receptor signaling pathway with the pleiotropic PPARgamma coactivator (PGC) from Tox21 10K library (AID 1224842). Note: nearly all actives have a fitted effect of over 15% in size. Note: potency is the fitted concentration of half-maximal effect. Summed up: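 Luminescence from One-Glo (30 min, room temperature) measured after PGC/ERR cells had 18 h at 37 C with pinned compound (23 nL in DMSO). Cells had been seeded at 2,000 per well and pre-incubated 6 h.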

The target in assay [10] is Nuclear receptor subfamily 1 group I member 3 (Homo sapiens) (UniProt Q14994). As to the kind of experiment: qHTS assay to identify small molecule agonists of the constitutive androstane receptor (CAR) signaling pathway (AID 1224839). Note: nearly all actives have a fitted effect of over 15% in size. Note: potency is the fitted concentration of half-maximal effect. Put shortly:
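In this screen, CAR-driven CYP2B6 promoter activity is measured by luminescence in HepG2-CYP2B6-hCAR cells after 24 h with test compounds and 0.75 uM PK11195 (final concentration).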

Inconclusive results are not listed. The source made the active and inactive calls. Unless noted, calls come from the whole dose curve; as a rule, active = well fitted curve in the direction sought with a large enough effect in the repeat runs; inconclusive = weak or mixed curves; inactive = no such curve, though single readings can be large; an effect the other way counts as inactive or inconclusive.

Sequence of Thyrotropin receptor (Homo sapiens) (P16473 whole entry, looked up): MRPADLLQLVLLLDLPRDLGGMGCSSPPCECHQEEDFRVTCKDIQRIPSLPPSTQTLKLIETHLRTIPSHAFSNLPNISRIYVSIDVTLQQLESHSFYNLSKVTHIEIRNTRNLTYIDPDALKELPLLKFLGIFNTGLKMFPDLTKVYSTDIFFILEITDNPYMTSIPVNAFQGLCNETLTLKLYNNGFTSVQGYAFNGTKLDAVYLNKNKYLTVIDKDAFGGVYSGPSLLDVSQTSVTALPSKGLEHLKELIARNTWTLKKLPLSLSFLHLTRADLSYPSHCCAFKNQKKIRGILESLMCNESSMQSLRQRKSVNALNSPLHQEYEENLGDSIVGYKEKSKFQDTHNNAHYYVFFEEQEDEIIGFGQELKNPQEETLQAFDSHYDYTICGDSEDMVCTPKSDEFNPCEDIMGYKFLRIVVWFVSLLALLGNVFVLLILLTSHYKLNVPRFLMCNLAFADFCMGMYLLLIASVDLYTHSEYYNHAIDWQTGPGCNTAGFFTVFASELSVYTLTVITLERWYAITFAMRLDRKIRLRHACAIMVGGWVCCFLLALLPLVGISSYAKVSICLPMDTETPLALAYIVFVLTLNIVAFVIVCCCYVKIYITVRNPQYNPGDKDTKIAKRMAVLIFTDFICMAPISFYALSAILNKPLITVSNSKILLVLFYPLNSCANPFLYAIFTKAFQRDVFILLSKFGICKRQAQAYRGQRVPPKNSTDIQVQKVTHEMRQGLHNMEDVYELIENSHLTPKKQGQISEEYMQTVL

For `Oc1cccc(Nc2ccccc2)c1`, the Potency result in assay [1], in assay [3], in assay [4], in [5], in assay [6] and in [7] was “inactive” each time. For the same compound, the Potency in assay [2] is 37.1 µM (active).

In the case of `CCOC(=O)c1ccc(C#Cc2ccc3c(c2)C(C)(C)CCS3)nc1`, the Potency entry in assay [1], in assay [2], in assay [3], in assay [4] and in assay [6] was “inactive” each time.

For the compound `O=C1Cc2cc(Cl)ccc2N1`, the Potency entry in assay [1], in [2], in assay [3], in [4], in assay [5] and in [6] was “inactive” throughout. In addition, the Potency entry in assay [8], in assay [9] and in assay [7] was “inactive” each time.

On to `CCCCOc1ccc(OCCCN2CCOCC2)cc1`, for which the Potency entry in assay [1], in assay [2], in [3], in assay [4], in assay [5] and in assay [6] was “inactive” in each case. Besides, the Potency result in [7] was “inactive”.

Regarding `CCC=CC#N`, the Potency entry in assay [1], in [2], in [3], in assay [4], in assay [5] and in assay [10] was “inactive” each time. For the same compound, the Potency entry in assay [6] and in [7] was “inactive” in each case.

Regarding `C1COC1`, the Potency entry in [1], in assay [2], in [3], in [4], in assay [5] and in assay [10] was “inactive” each time. For the same compound, the Potency entry in assay [6] and in assay [7] was “inactive” each time.

For `c1ccc2sc(SN(C3CCCCC3)C3CCCCC3)nc2c1`, the Potency result in [1], in assay [2], in assay [3], in assay [4], in [5] and in [6] was “inactive” throughout. Further, in assay [7], the Potency result is “inactive”.

Turning to `c1ccc2c(c1)CCc1ccccc1N2`, the Potency entry in [1], in assay [3], in assay [4], in [5], in assay [6] and in assay [7] was “inactive” throughout. The Potency in assay [2] is 63.6 µM (active); in assay [10], 54.8 µM (active).

As for `C=CC(C)(CCC=C(C)C)OC(=O)CC(C)C` (stereo not given), the Potency result in assay [1], in [2], in assay [3], in assay [4], in assay [5] and in [10] was “inactive” in each case. For the same compound, the Potency result in assay [6] and in [7] was “inactive” each time.

As for `Cc1cc(O)ccc1O`, the Potency in [1] and in assay [6] was 61.8 µM (active) in each case. The Potency result in assay [2], in [3], in assay [4], in assay [5], in [8] and in assay [9] was “inactive” in each case.

As to `c1csc(SSc2cccs2)c1`, the Potency in assay [1] is 54.5 µM (active); in assay [2], 22.4 µM (active); in assay [3] it was 54.5 µM (active); in assay [4], 48.6 µM (active); in assay [5], 43.3 µM (active). In addition, the Potency result in assay [10], in [9] and in assay [7] was “inactive” each time.

As to `CCCCCCCCOc1ccc(C(=O)O)cc1`, the Potency result in assay [1], in assay [3], in assay [4], in assay [5], in assay [6] and in assay [7] was “inactive” throughout. Besides, the Potency in assay [2] was 31.4 µM (active).

Take `C[C@@H]1CN(CCCn2c3ccccc3c3ccccc32)C[C@H](C)N1`: the Potency is 29.8 µM (active) in assay [1]; 29.8 µM (active) in assay [3]; 26.6 µM (active) in [4]; 2.11 µM (active) in [10]; 26.6 µM (active) in [6]. Also, the Potency result in assay [2] and in [9] was “inactive” throughout.

As for `Nc1ccc(N=Nc2ccccc2)c(N)c1`, the Potency in assay [1] is 26.7 µM (active); in assay [2], 2.47 µM (active); in [3], 30 µM (active); in assay [4] it was 53.3 µM (active); in [6] it was 26.7 µM (active).

On to `Cc1ccc2c(Br)cc(Br)c(O)c2n1`, for which, in assay [1], the Potency was 11.9 µM (active). For the same compound, the Potency entry in assay [2], in assay [3], in [4], in assay [5], in assay [10] and in assay [9] was “inactive” throughout. In assay [7], the Potency entry is “inactive”.

Turning to `CCOC(=O)c1ccc(I)cc1`, the Potency entry in assay [1], in assay [3], in [4], in assay [6] and in assay [8] was “inactive” each time. Also, the Potency in assay [2] was 50.7 µM (active); in [9], 4.9 µM (active).

In the case of `CCOC(=O)/C=C/C(=O)OCC`, the Potency result in assay [1], in assay [2], in [3], in assay [4], in [6] and in assay [8] was “inactive” in each case. In addition, the Potency result in assay [9] and in assay [7] was “inactive” in each case.
